Compound activity (PubChem BioAssay)
Most compounds without a hit are left out; they make up all but 21% or so of the library.
Shiga toxin inh = Shiga toxin inhibition; Vero cells, Shiga toxin protein synthesis inhibition reporter; inhibition, % at 38.7 µM; actives 9.2% (n = 290,000); in the data active means inhibition mostly above about 28%, no sharp cut-off; inactive means mostly below about 43%
Cycloheximide cs = counter-screen hit for Shiga toxin inhibitors, cycloheximide. cell reporter, cycloheximide protein synthesis inhibition counterscreen. max response, %. actives 12% (n = 300,000). AID 2314; in the data active means max response mostly above about 13%, no sharp cut-off; inactive means mostly below about 14%; further: read at 38.3 µM for the half of the compounds with a filed dose
NS1 function inh = inhibitors of influenza NS1 protein function; Potency, µM (series often up to 46.1 µM); actives 0.4% (n = 270,000); calls by dose curve; further: actives are rising curves; nearly all actives have a fitted effect of over 50% in size
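Compounds were scored for reversing the slow growth caused by influenza A NS1 in S. cerevisiae, measured by optical density at 600 nm. Assay medium contained 2% galactose at pH 6.0; NS1-free yeast of the same strain were the positive control.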
Pf growth 48h = P. falciparum growth inhibition at 48 hours (one generation); actives 5.9% (n = 310,000); Potency, µM (top dose mostly 28.7 µM), hits mostly inhibitors; P. falciparum luciferase growth in erythrocytes, 48 h
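Read-out is firefly luciferase luminescence from an integrated reporter in P. falciparum, so falling signal marks reduced parasite growth. Infected erythrocytes were at 2% hematocrit and 0.1% parasitemia (final) in Albumax-supplemented RPMI 1640.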
SARS PLpro yeast = SARS-CoV PLP inhibition in yeast | Potency, µM (doses to about 32.9 µM), actives largely listed as activators | actives 0.19% (n = 330,000) | AID 485353 | S. cerevisiae expressing SARS-CoV PLpro, growth rescue; calls by dose curve; further: nearly all actives have a fitted effect of over 55% in size
Pf growth 96h = P. falciparum growth inhibition at 96 hours. AID 504834. P. falciparum luciferase reporter growth, 96 h. Potency, µM (doses to about 28.7 µM), most hits filed as inhibitors. actives 6.9% (n = 320,000)
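Cell-based qHTS: luciferase-tagged P. falciparum in erythrocytes (2% hematocrit, 0.05% parasitemia final) incubated with compounds for 96 hours, 37 C, 5% CO2; luciferase detection reagent then added and luminescence measured.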
Of the large screens only hits and unclear results are named; the others gave an inactive call. Unless noted, the call rests on the fitted dose curve; in most records, active means well fitted inhibition curve with a large enough effect; inconclusive means small, poorly fitted or top-dose-only effect, or another doubt; inactive means no such curve, though single readings can be large or run the other way.

CCc1nnc(NC(=O)C2COc3ccccc3O2)s1 (stereo not drawn)	Cycloheximide cs 36 (no result: Pf growth 96h)
O=C(Nc1ccc(F)cc1)N1CCN2C(=O)c3ccccc3C12c1ccccc1 (stereo not drawn)	Pf growth 96h 13.1µM (no result: Pf growth 48h)
COc1ccc(C(=O)Nc2ccnn2C2CCN(C(=O)CCC(F)(F)F)CC2)cc1	Shiga toxin inh 42, Cycloheximide cs 24
O=C(CSc1n[nH]c(=O)n1Cc1ccco1)Nc1ccccc1	none
O=c1c2cnn(-c3ccccc3)c2ncn1Cc1cccnc1	Pf growth 96h inconclusive
Cc1ccc(N(C(=O)c2csnn2)C(C(=O)NC(C)(C)C)c2cccnc2)cc1 (stereo not drawn)	Pf growth 96h inconclusive
CCOc1ccc(CCNC(=O)c2ccc3ccccc3n2)cc1OCC	Shiga toxin inh 53, Cycloheximide cs 44, Pf growth 48h inconclusive, Pf growth 96h inconclusive
CC(=O)Nc1ccc(-c2csc(NC(=O)Cc3ccccc3F)n2)cc1	none
CCc1ccc(C2/C=C\CNC(c3ccccc3)C(=O)N2Cc2ccc(C)cc2)cc1 (stereo not drawn)	none (no result: NS1 function inh, Pf growth 48h, SARS PLpro yeast, Pf growth 96h)
Cc1ccccc1CC1(CO)CCCN(C(=O)c2ccccc2N(C)C)C1 (stereo not drawn)	Pf growth 48h inconclusive, Pf growth 96h 0.93µM
C=C(C)COc1ccc(-c2ncncc2-c2ccccc2)c(O)c1	Pf growth 48h 9.3µM, Pf growth 96h 13µM
CCNc1ccc(S(=O)(=O)N(C)C)cc1NCC(=O)Nc1ccc(F)c(Cl)c1	Pf growth 48h inconclusive, Pf growth 96h inconclusive
CN(C(=O)c1ccc(OC2CCN(CCc3ccccc3)CC2)cc1)C1CCCCC1	none
COc1cc(C2CC(=O)N(c3ccc(C)cc3)C(=O)C2)cc(OC)c1OC	Pf growth 48h inconclusive
O=C(CSc1nc(COc2ccccc2)nc2ccccc12)NC1CCCC1	Pf growth 96h inconclusive
CCn1nnc(NC(=O)c2cccc(-c3cc4ccccc4oc3=O)c2)n1	Shiga toxin inh 73, Cycloheximide cs 40 (no result: Pf growth 96h)
CCC(=O)N=c1sc2c(C)cc(C)cc2n1CC(=O)OC	none (no result: Pf growth 48h)
C/C(=N\Nc1cccc2cccnc12)c1ccccc1O	Shiga toxin inh 46.4, Cycloheximide cs 36.1 (no result: NS1 function inh)
CSCC[C@H](NC(=O)[C@H](CCCN=C(N)N)NC(=O)[C@@H]1CCCN1C(=O)[C@H](Cc1ccccc1)NC(=O)[C@H](C)NC(=O)[C@H](CC(C)C)NC(=O)[C@H](Cc1ccc(O)cc1)NC(=O)[C@H](CC(N)=O)NC(=O)[C@@H](N)CCSC)C(N)=O	none (no result: NS1 function inh, Pf growth 48h, SARS PLpro yeast, Pf growth 96h)
CCn1cnc2cc([N+](=O)[O-])ccc21	Pf growth 48h inconclusive (no result: NS1 function inh)
Oc1cccc(/C=N/Nc2cccc3cccnc23)c1	Shiga toxin inh 123.3, Cycloheximide cs 44.3
CC(c1ccco1)N(C(=O)COc1ccc(Cl)cc1Cl)c1ccccn1 (stereo not drawn)	Shiga toxin inh 126, Cycloheximide cs 53 (no result: Pf growth 96h)
CC(C)C[C@@]12C(=O)N(c3cccc(Br)c3)C(=O)N1[C@H](c1ccc(Cl)cc1)[C@@H]1C(=O)N(C3CCCCC3)C(=O)[C@@H]12	Pf growth 48h 2.6µM, Pf growth 96h inconclusive (no result: Shiga toxin inh, Cycloheximide cs, NS1 function inh)
O=C(Nc1ccc(-c2nc3ccccc3o2)cc1)c1cccnc1	Shiga toxin inh 114.8, Cycloheximide cs 43.8
Cc1ccc2oc(C(=O)N(C)Cc3cnccn3)c(C)c2c1	Shiga toxin inh 120, Cycloheximide cs 35, Pf growth 48h 2.9µM, Pf growth 96h inconclusive
Cc1cccnc1CCNC(=O)CCc1nnc(-c2ccccc2)o1	none
CCOC(=O)N1CCC(n2c(SCC(=O)NCc3ccco3)nc3ccsc3c2=O)CC1	Pf growth 48h 13µM, Pf growth 96h inconclusive
CC1(C)C(=O)N(c2ccccc2)C1c1ccccc1O (stereo not drawn)	Pf growth 48h inconclusive
Cc1ccc(C(=O)N2CCN3C(=O)c4ccccc4C23c2ccccc2)cc1 (stereo not drawn)	Pf growth 48h inconclusive, Pf growth 96h inconclusive
COc1ccccc1CNC(=O)Nc1cccs1	Cycloheximide cs 19
O=C(CN1CCN(c2ccc(F)cc2)CC1)Nc1ccc(S(=O)(=O)N2CCOCC2)cc1	none
COc1ccc(NC(=O)CSc2nnc(C)n2C2CC2)cc1S(=O)(=O)N1CCOCC1	Pf growth 96h inconclusive (no result: Shiga toxin inh, Cycloheximide cs, NS1 function inh)
C[C@@H](C(=O)Nc1nc2ccc(F)cc2s1)N1C(=O)C2CC=CCC2C1=O (stereo partly drawn)	Cycloheximide cs 23, Pf growth 48h inconclusive
COc1ccc(NC(=O)c2cccc3cccnc23)cc1S(N)(=O)=O	none
CC1=NN(c2ccccc2)C(=O)/C1=C/c1cc2cc(C)ccc2nc1N1CCCCC1	Cycloheximide cs 23, Pf growth 48h inconclusive
CCOC(=O)C1CCN(C(=O)C2CCN(S(=O)(=O)N3CCC4(CC3)OCCO4)CC2)CC1	none
CN(C)C1=NC[C@H](Cc2ccccc2)N1CCC1CCCC1	Pf growth 48h 10µM, Pf growth 96h inconclusive (no result: Shiga toxin inh, Cycloheximide cs, NS1 function inh)
Cc1cccc(C2(c3cccc(C)c3)CC2C(=O)NCC2CCCO2)c1 (stereo not drawn)	none
N#C/C(=C\c1ccccn1)c1ccccn1	Shiga toxin inh 60.7, Cycloheximide cs 33.0, Pf growth 48h inconclusive, Pf growth 96h 8.28µM
O=C(Nc1cccs1)NC1CCCC1	Cycloheximide cs 25.3 (no result: Pf growth 48h, Pf growth 96h)
CC(=O)NCCNC(=O)c1ccc(CSc2ccc(Cl)cc2)cc1	Shiga toxin inh 94, Cycloheximide cs 37
CCNN	none (no result: NS1 function inh, Pf growth 48h, SARS PLpro yeast, Pf growth 96h)
OC1c2cc(Br)ccc2N=C2CCCN21 (stereo not drawn)	Pf growth 48h 8.3µM, Pf growth 96h 10µM
CCOc1ccc(NS(=O)(=O)c2cc(C(=O)N3CCN(c4ccccc4O)CC3)ccc2Cl)cc1	Pf growth 48h inconclusive, Pf growth 96h inconclusive (no result: Shiga toxin inh, Cycloheximide cs, NS1 function inh)
Cc1cc(C)c(OCCCCN2CCC(C)CC2)c(Br)c1	Pf growth 48h inconclusive, Pf growth 96h inconclusive
COc1ccc(CN(CC(=O)NCc2ccc(F)cc2)C(=O)CCC(=O)Nc2nccs2)cc1	Pf growth 96h 4.65µM
O=C(NCCC1=CCCCC1)c1ccc2c(c1)N(Cc1ccccc1)C(=O)CS2	Pf growth 96h 5.9µM (no result: Pf growth 48h)
CSCc1ccc(C(=O)NCc2ccc(C)cc2)cc1	Shiga toxin inh active, Cycloheximide cs 21.0
CCC1CCC(c2nnc(-c3ccc([N+](=O)[O-])cc3)o2)CC1 (stereo not drawn)	none
O=C(CCCc1nc2ccccc2s1)NC(c1ccccc1)c1ccccc1	Pf growth 96h inconclusive
COc1cccc(N(CC(=O)NC2CCCCC2)C(=O)CCC(=O)Nc2nccs2)c1	Pf growth 48h inconclusive, Pf growth 96h 12µM
CCS(=O)(=O)N1CCCC(C(=O)NCCc2ccc(OC)c(OC)c2)C1 (stereo not drawn)	none
CC1=NN(c2ccccc2)C(=O)/C1=C\c1cn(C)c2ccccc12	Pf growth 48h inconclusive, Pf growth 96h inconclusive (no result: NS1 function inh)
COc1ccc(C(CNC(=O)c2ccc(NS(=O)(=O)c3ccccc3)cc2)N2CCOCC2)cc1 (stereo not drawn)	Pf growth 48h inconclusive, Pf growth 96h inconclusive (no result: Shiga toxin inh, Cycloheximide cs, NS1 function inh)
COc1ccc2ccccc2c1/C=N/NC(=O)c1cccc(Br)c1	none
